System: ACVRL1
Conditions: concentration: 1 μM, replicates: in singlicate; n = 1
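Further: KINOMEscan kinase panel screen.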

Structure (SMILES)	%Inh [%]
Cc1occc1-c1ncc(OC[C@@H](N)Cc2c[nH]c3ccccc23)cc1-c1ccc2[nH]nc(C)c2c1.O=C(O)C(F)(F)F [GSK682037]	0
C[C@@H]1CC[C@@H](C(=O)Nc2ccccc2)CN1c1cc(-c2ccc3c(N)n[nH]c3c2)nc(N)n1 [GSK2286062]	0
COc1cc(Nc2nccc(-c3c(-c4cccc(NC(=O)c5c(F)cccc5F)c4)nn4ncccc34)n2)cc(OC)c1OC [GSK327238]	0
C[C@@H](Oc1cc(-n2cnc3cc(-c4ccnc(NCCS(C)(=O)=O)c4)ccc32)sc1C(N)=O)c1ccccc1Cl [GSK907232]	0
CN1CCN(Cc2cccc(-c3ccc4c(Nc5ccc(Oc6ccccc6)cc5)ccnc4c3)c2)CC1 [GW578342]	0
Cc1ccc(S(=O)(=O)Nc2ccc(Nc3nccc(Nc4cccc5[nH]ncc45)n3)cc2)cc1 [GSK581271]	30

System: T1, ADCK3
T1 construct: gene CABC1
Conditions: concentration: 1 μM, replicates: in singlicate; n = 1

Structure (SMILES)	%Inh [%]
Cl.c1ccc(-c2ccc3c(Nc4ccc5[nH]ccc5c4)ccnc3c2)nc1 [GW440138]	2
Nc1n[nH]c2cnc(-c3ccccc3)cc12 [SB-642124]	19
CN(C)Cc1ccc(-c2ccc3c(Nc4ccc(Oc5ccccn5)cc4)ccnc3c2)o1 [GW567148]	0
CC(C)(C)c1ccc2nccc(Nc3cccc(O)c3)c2c1 [GW856795]	0
O=c1[nH]cc(-c2ccc(N3CCOCC3)cc2)c2sc(-c3cn[nH]c3)cc12 [GSK2276055]	0
O=C(Nc1n[nH]c2cc(-c3ccoc3)ccc12)C1CC1 [SB-738481]	0
CC(=O)N1CCN(c2ccc(Nc3nccc(-c4sc(C(C)C)nc4-c4cccc(NS(=O)(=O)c5cccc(Cl)c5)c4)n3)cn2)CC1 [GSK1660437]	73
COc1cc2c(cc1OCCN1CCNCC1)ncc1c3ccc(C#N)cc3[nH]c21	13
CNC(=O)c1ccccc1Nc1nc(Nc2ccc(N3CCOCC3)cc2)ncc1Cl.Cl [GSK1576028]	35
Oc1cc(Nc2ccnc3cc(I)ccc23)ccc1F [GW552771]	19
COc1cccc(C2=C(Nc3ccc(Cl)c(C(=O)O)c3)C(=O)NC2=O)c1 [SB-390769]	0
O=C(Nc1cccc(-c2nn3ccccc3c2-c2ccnc(Nc3cccc(F)c3)n2)c1)c1c(F)ccc(F)c1Cl [GSK357952]	16
O=C(Nc1cccc(Oc2ccc3nc(NC(=O)C4CC4)cn3n2)c1)c1ccccc1C(F)(F)F	3
CSc1cccc2c(-c3ccncn3)c(-c3ccc(F)cc3)nn12 [GW514786]	68
Cn1cc(-c2[nH]c3cc(NC(=O)[C@H](N)C4CCCCC4)cc4c3c2C=NNC4=O)cn1	0
COc1ccc(CNC(=O)NC2CCN(c3ccnc(Nc4ccc(F)cc4)n3)CC2)cc1 [GSK1379788]	9
COc1cccc(NC(=O)NC2CCN(c3ccnc(Nc4cc(OC)c(OC)c(OC)c4)n3)C2)c1 (stereo not shown) [GSK1379763]	0
O=C(Nc1n[nH]c2nc(-c3ccc(O)cc3)ccc12)C1CC1 [SB-710363]	0
CN1CCN(CCCNc2nccc(-c3c(-c4ccc(F)cc4)nn4cc(C(F)(F)F)ccc34)n2)CC1 [GW621581]	70

Structure (SMILES)	%Inh [%]
c1ccc(-c2n[nH]cc2Nc2ccnc3ccccc23)nc1 [GW694077]	3
CCc1ccc(-c2ccc3c(c2)-c2c(cnn2C)S(=O)(=O)N3C)cc1	0
NCCCC(NC(=O)c1cc(Br)c(-c2ccnc3[nH]ccc23)s1)c1ccccc1.O=C(O)C(F)(F)F.O=C(O)C(F)(F)F (stereo not shown) [GSK1287544]	20
Nc1ncc(-c2cccnc2)c2scc(-c3ccc4c(c3)CCN4C(=O)Cc3ccccc3)c12 [GSK683281]	5
Cl.c1ccc(-c2ccc3c(Nc4ccc5[nH]ncc5c4)ccnc3c2)nc1 [GW440137]	3
Cc1ccc(C)c(NC(=O)NC2CCN(c3ccnc(Nc4ccc(F)cc4)n3)C2)c1 (stereo not shown) [GSK1379720]	0
COc1cc(Nc2nccc(-c3c(-c4cccc(NC(=O)c5c(F)cccc5F)c4)nn4ccccc34)n2)cc(OC)c1OC [GSK323521]	10
Fc1ccc(-c2ncn(C3CCNCC3)c2-c2ccnc(Oc3ccc(-c4ccccc4)cc3)n2)cc1 [SB-245391]	0
COc1cc(Nc2ncc3c(C)nc(-c4cc5ccccc5[nH]4)n3n2)cc(OC)c1OC [GW869516]	22
Clc1ccc(-c2nn3ncccc3c2-c2ccnc(Nc3ccc4c(c3)OCCO4)n2)cc1 [GW829116]	16
c1ccc(-c2cnc3nccnn23)cc1 [AH20685]	0
O=C(Nc1ccccc1F)NC1CCN(c2ccnc(Nc3ccc(F)cc3)n2)CC1 [GSK1379800]	1
Cc1occc1-c1ncc(OC[C@@H](N)Cc2c[nH]c3ccccc23)cc1-c1ccc2[nH]nc(C)c2c1.O=C(O)C(F)(F)F [GSK682037]	25
C[C@@H]1CC[C@@H](C(=O)Nc2ccccc2)CN1c1cc(-c2ccc3c(N)n[nH]c3c2)nc(N)n1 [GSK2286062]	29
COc1cc(Nc2nccc(-c3c(-c4cccc(NC(=O)c5c(F)cccc5F)c4)nn4ncccc34)n2)cc(OC)c1OC [GSK327238]	0
C[C@@H](Oc1cc(-n2cnc3cc(-c4ccnc(NCCS(C)(=O)=O)c4)ccc32)sc1C(N)=O)c1ccccc1Cl [GSK907232]	25
CN1CCN(Cc2cccc(-c3ccc4c(Nc5ccc(Oc6ccccc6)cc5)ccnc4c3)c2)CC1 [GW578342]	8
Cc1ccc(S(=O)(=O)Nc2ccc(Nc3nccc(Nc4cccc5[nH]ncc45)n3)cc2)cc1 [GSK581271]	41
